Out of some 59,000 compounds screened, about 6,500 (11%) were called active. Not shown: some 15% with an inconclusive outcome. Cut-off read from the data, not from the text of the source: active = max dye-equivalent concentration above about 10 nM; inconclusive = mostly about 1.1 nM to 9.6 nM; inactive = weaker than that. For the sample, actives were picked, then their nearest neighbours and some compounds at random. Peptide text beside a SMILES is read from it.
Assay: qHTS Assay for Spectroscopic Profiling in A350 Spectral Region
Conditions: Compound autofluorescence, 340/450 nm, Alexa 350 dye-equivalents; active compounds read high
For `COc1cccc(Oc2ccc(N)cc2)c1`, the max dye-equivalent concentration was “inactive”.
In the case of `CCOC(=O)c1[nH]c2ccc(OC)cc2c1NC(=O)N1CCOCC1`, the max dye-equivalent concentration is reported as 44 nM (active).
For `c1ccc(CSCCc2ccncc2)cc1`, the max dye-equivalent concentration was “inactive”.
In the case of `O=C(NCc1ccco1)c1cnn2c(C(F)(F)F)cc(-c3ccco3)nc12`, the max dye-equivalent concentration is reported as 300 nM (active).
In the case of `N#CC1=C(N)C(C#N)(C#N)[C@H](c2ccsc2)[C@H]2COCC=C12`, the max dye-equivalent concentration is reported as 17 nM (active).
In the case of `COc1ccccc1NC(=O)C1=C(C)Nc2ncnn2C1c1ccc(C)o1` (stereo not given), the max dye-equivalent concentration is reported as “inactive”.
With `CCOC(=O)N1CCN(CC(=O)Nc2cc(C)nn2-c2nc3ccccc3s2)CC1` the max dye-equivalent concentration was “inactive”.
With `COCCOC(=O)C1=C(C)NC(=O)CC1c1cc2c(cc1Br)OCO2` (stereo not given) the max dye-equivalent concentration was “inactive”.
For `CNc1cc(-c2c(C)noc2C)ncn1`, the max dye-equivalent concentration was “inactive”.
In the case of `Cc1cccc(C(=O)Nc2ccc(CC(=O)O)cc2)c1`, the max dye-equivalent concentration is reported as “inactive”.
For `c1ccc(-n2nnnc2N2CCOCC2)cc1`, the max dye-equivalent concentration was “inactive”.
In the case of `CCc1nnc(NC(=O)C2CCCN2S(=O)(=O)c2ccccc2)s1` (stereo not given), the max dye-equivalent concentration is reported as 16 nM (active).
For `Brc1ccc(Nc2c3c(nc4ncnn24)CCC3)cc1`, the max dye-equivalent concentration was “inactive”.
For `Cc1ccc(N2CCN(c3ccc(C)cc3)C2c2ccccn2)cc1`, the max dye-equivalent concentration was “inactive”.
With `Cn1nnc(NC(=O)CSc2ncn[nH]2)n1` the max dye-equivalent concentration was “inactive”.
With `CC(C)C(=O)N1CCN(c2nc(-c3ccccc3)c3c(c2C#N)CC(C)(C)OC3)CC1` the max dye-equivalent concentration was 200 nM (active).
With `Cc1cccn2c(=O)c3cc(C#N)c(=O)n(CCCN4CCOCC4)c3nc12` the max dye-equivalent concentration was 12000 nM (active).
In the case of `Cc1cnc(CNc2nc(-c3cccnc3)nc3ccccc23)cn1`, the max dye-equivalent concentration is reported as “inactive”.
With `CN(C)CC/C=C1\c2ccccc2CSc2ccccc21` the max dye-equivalent concentration was “inactive”.
In the case of `CCC(CC)C(=O)Nc1cc(C(=O)OC)cc(C(=O)OC)c1`, the max dye-equivalent concentration is reported as “inactive”.
In the case of `O=C(NCCCNC(=O)NC1CCCCC1)NC1CCCCC1`, the max dye-equivalent concentration is reported as “inactive”.
With `Cc1cccc(N2CCN(C(=O)C3CCN(S(=O)(=O)c4cnc[nH]4)CC3)CC2)c1C` the max dye-equivalent concentration was “inactive”.
With `CCn1c(=N)c(C(=O)NCCCOC)cc2c(=O)n3cccc(C)c3nc21` the max dye-equivalent concentration was 20000 nM (active).
For `CCOc1cc2[nH]c(=S)n(CCCN3CCCC3=O)c(=O)c2cc1OCC`, the max dye-equivalent concentration was “inactive”.
In the case of `CC(=O)/C(=N\N=C(N)N)c1ccccc1`, the max dye-equivalent concentration is reported as “inactive”.
With `COc1cc(OC)cc(-c2nc3nc(C)c(CCC(=O)NCc4ccco4)c(C)n3n2)c1` the max dye-equivalent concentration was “inactive”.
In the case of `O=C(c1ccncc1)N1CCC2(CCN(Cc3cc(C(F)(F)F)cc(C(F)(F)F)c3)CC2)CC1`, the max dye-equivalent concentration is reported as “inactive”.
In the case of `Cc1noc(C)c1C(=O)OCC(=O)/C=C1\N(C)c2ccccc2C1(C)C`, the max dye-equivalent concentration is reported as 210 nM (active).
With `CCOc1cc(CO)ccc1OCC(=O)N1CCCCC1` the max dye-equivalent concentration was “inactive”.
With `c1ccc2c(Nc3ccncc3)nc(-c3ccoc3)nc2c1` the max dye-equivalent concentration was “inactive”.
In the case of `CC(C)CSC[C@@H]1O[C@H](n2cnc3c(N)nccc32)[C@H](O)[C@@H]1O`, the max dye-equivalent concentration is reported as “inactive”.
For `CC(=O)Nc1cccc2c1[n+]([O-])c(C)c(C)[n+]2[O-]`, the max dye-equivalent concentration was “inactive”.
For `O=C(CN1CCN(c2ccc(F)cc2)CC1)Nc1cccc(C(F)(F)F)c1`, the max dye-equivalent concentration was “inactive”.
With `O=C(c1c(Cl)nc2sccn12)N1CCCc2ccccc21` the max dye-equivalent concentration was “inactive”.
For `COc1ccc(-c2nn(-c3ccccc3)cc2C(=O)Nc2nc(CC(C)=O)ns2)cc1`, the max dye-equivalent concentration was “inactive”.
With `O=C(c1csnn1)N1CCC2(CC1)CN(c1ncccn1)C2` the max dye-equivalent concentration was “inactive”.
For `O=C(O)C1CC=C(Cl)CC1C(=O)NCc1ccccc1` (stereo not given), the max dye-equivalent concentration was “inactive”.
For `CS(=O)(=O)N1CCC2(CCN(c3ccncc3)CC2)CC1`, the max dye-equivalent concentration was “inactive”.
In the case of `Cn1c(COc2ccc(Cl)cc2)nc2ccccc2c1=O`, the max dye-equivalent concentration is reported as “inactive”.
With `COc1ccc2[nH]c3c(=O)n(Cc4ccco4)cnc3c2c1` the max dye-equivalent concentration was 55 nM (active).
With `COc1ccccc1NC(=O)CSc1nnc(Cn2nnc(-c3ccccc3)n2)n1-c1ccccc1` the max dye-equivalent concentration was “inactive”.
In the case of `CCCOP(=O)(c1ccc(N(C)C)cc1)C(O)c1cc(OC)c(OC)c(OC)c1` (stereo not given), the max dye-equivalent concentration is reported as “inactive”.
For `COCCNc1nc(-n2nc(C)cc2C)nc2sc3c(c12)CCCC3`, the max dye-equivalent concentration was 1300 nM (active).
For `CCCCNC(=O)c1ccccc1NC(=O)c1ccccc1N(C)S(C)(=O)=O`, the max dye-equivalent concentration was “inactive”.
With `OCCCNCc1ccccn1` the max dye-equivalent concentration was “inactive”.
For `O=C1CCCC2=C1C(c1cccs1)n1nc(SCc3ccccc3)nc1N2` (stereo not given), the max dye-equivalent concentration was 110 nM (active).
For `COc1ccc(C[C@H](N)C(=O)N[C@@H]2[C@H](O)[C@H](n3cnc4c(N(C)C)ncnc43)O[C@@H]2CO)cc1`, the max dye-equivalent concentration was “inactive”.
In the case of `Cc1ccc(-c2c3c(=O)n(C)c(=O)n(C)c3cn2-n2cnnc2)cc1`, the max dye-equivalent concentration is reported as “inactive”.
For `CCNc1ncc2ncc(=O)n(CCc3ccccc3)c2n1`, the max dye-equivalent concentration was 89 nM (active).
In the case of `C=C(C)c1cccc(C(C)(C)NC(=O)N2CCN(c3ncccn3)CC2)c1`, the max dye-equivalent concentration is reported as “inactive”.
For `CCOC(=O)NCc1ccc2c(c1)OCO2`, the max dye-equivalent concentration was “inactive”.
With `COc1ccc(C(=O)N/N=C2/C(=O)c3c(C)cc(C)cc3CC2(C)C)cc1` the max dye-equivalent concentration was “inactive”.
In the case of `CO[C@@H]1/C=C\O[C@]2(C)Oc3c(C)c(O)c4c(O)c(c(CN(C)C)c(O)c4c3C2=O)NC(=O)/C(C)=C\C=C[C@@H](C)[C@@H](O)[C@H](C)[C@@H](O)[C@H](C)[C@H](OC(C)=O)[C@@H]1C`, the max dye-equivalent concentration is reported as “inactive”.
With `Cc1cc2ccccc2n2c(SCC(=O)N3CCN(C(=O)c4ccco4)CC3)nnc12` the max dye-equivalent concentration was “inactive”.
With `Cc1cccc(N=C2NC(=O)CS2)c1C` the max dye-equivalent concentration was “inactive”.
For `O=C(c1ccco1)N1CCC2(CC1)CN(c1ncccn1)C2`, the max dye-equivalent concentration was “inactive”.
In the case of `Cc1c(S(=O)(=O)O)ccc(N=Nc2c(O)c(C(=O)O)cc3ccccc23)c1Cl`, the max dye-equivalent concentration is reported as 12 nM (active).
In the case of `CN(C(=O)COc1nnc(-c2cccs2)c(-c2cccs2)n1)c1ccccc1`, the max dye-equivalent concentration is reported as “inactive”.
With `O=c1cc(CSc2ccc(Cl)cc2)nc(N2CCOCC2)[nH]1` the max dye-equivalent concentration was “inactive”.
With `Cn1c(SCC(=O)Nc2cccc(NC(=O)c3cccs3)c2)nnc1-c1ccncc1` the max dye-equivalent concentration was “inactive”.
In the case of `CC(C)Cn1c(CCC(=O)O)ccc1-c1cccs1`, the max dye-equivalent concentration is reported as 410 nM (active).
In the case of `COc1ccc(C(=O)N2CCC[C@@]3(CCN(C(=O)NC(C)C)C3)C2)cc1`, the max dye-equivalent concentration is reported as “inactive”.
In the case of `O=C(CSc1nc2ncccc2[nH]1)Nc1ccc2c(c1)OCCO2`, the max dye-equivalent concentration is reported as “inactive”.
With `CCOC(=O)c1c(NC(=O)CSc2nnc(Cc3csc(N)n3)n2C)sc(C)c1C` the max dye-equivalent concentration was “inactive”.
In the case of `Cn1c(=O)n(C)c2cc(C(=O)Nc3ccc4c(c3)OCO4)ccc21`, the max dye-equivalent concentration is reported as “inactive”.
In the case of `COc1ccc(OCCCON2C(=O)c3ccccc3C2=O)cc1`, the max dye-equivalent concentration is reported as “inactive”.
In the case of `COc1ccc(-n2c(C)nc3c(cnn3-c3ccccc3)c2=O)cc1`, the max dye-equivalent concentration is reported as “inactive”.
For `CC(=O)c1c(N)n(C)c(=O)n(C)c1=O`, the max dye-equivalent concentration was “inactive”.
For `O=C(CN1CCN(S(=O)(=O)/C=C/c2ccccc2)CC1)NC(=O)NCc1ccco1`, the max dye-equivalent concentration was “inactive”.
For `COc1ccc(N2CCN(C(=O)CSc3nnc4ncccn34)CC2)cc1`, the max dye-equivalent concentration was “inactive”.
For `COc1ccc(OC)c(N=Cc2c(O)[nH]c3ccccc23)c1`, the max dye-equivalent concentration was 64 nM (active).
In the case of `O=C(Cn1c(=O)n(Cc2ccco2)c(=O)c2ccccc21)NCC1CCCO1` (stereo not given), the max dye-equivalent concentration is reported as “inactive”.
With `COc1ccc(OCC(=O)OCC(=O)Nc2ccc(S(=O)(=O)N3CCCCC3)cc2)cc1` the max dye-equivalent concentration was “inactive”.
With `COc1ccccc1N1CCN(C(=O)c2ccc(S(=O)(=O)N3CCCCC3)cc2)CC1` the max dye-equivalent concentration was “inactive”.
In the case of `CCc1nnc(NC(=O)CSc2nnc(Cc3ccccc3)n2-c2ccc(OC)cc2)s1`, the max dye-equivalent concentration is reported as “inactive”.
In the case of `CC(C)=C(NC(=O)c1ccco1)C(=O)NCCc1nc2ccccc2[nH]1`, the max dye-equivalent concentration is reported as “inactive”.
For `CCc1ccc(-c2nnn(Cc3nc4ccccc4s3)n2)cc1`, the max dye-equivalent concentration was “inactive”.
For `CCOCCCNC(=O)c1c[nH]c2cc(C)ccc2c1=O`, the max dye-equivalent concentration was “inactive”.
In the case of `Cc1ccc(N2CCN(S(=O)(=O)N(C)C)CC2)cc1Cl`, the max dye-equivalent concentration is reported as “inactive”.
For `O=C(Cn1c(-c2ccc(Cl)cc2)noc1=O)N1CCN(c2ccccc2F)CC1`, the max dye-equivalent concentration was “inactive”.
In the case of `Cc1c(C)c2cc3c4c(oc3c(C)c2oc1=O)CCCC4`, the max dye-equivalent concentration is reported as 25 nM (active).
For `Cc1cccc(-n2nc3c(c2NC(=O)c2ccc(Br)o2)CSC3)c1C`, the max dye-equivalent concentration was “inactive”.
In the case of `CC(=O)NC(C(=O)NCC(N)=O)C(C)C` (stereo not given) (HELM PEPTIDE1{[ac].[CC(C)C(N[*:1])C(=O)[*:2]].G.[am]}$$$$V2.0), the max dye-equivalent concentration is reported as “inactive”.
For `CC(C)(C)NCC[C@@H](O)c1cc(C(F)(F)F)nc2c(C(F)(F)F)cccc12`, the max dye-equivalent concentration was “inactive”.
For `COc1ccc(NC(=O)N2CC3(CCN(C(C)=O)CC3)C2)cc1`, the max dye-equivalent concentration was “inactive”.
With `Cn1c(SCC(=O)OC2CCCCC2)nnc1-c1ccc(S(=O)(=O)N2CCCC2)cc1` the max dye-equivalent concentration was “inactive”.
With `COC(=O)c1c(NC(=O)CSc2nc3c(c(=O)n(C)c(=O)n3C)n2C(C)C)sc(C)c1C` the max dye-equivalent concentration was “inactive”.
In the case of `COc1cccc(C2/C(=C(/O)c3ccncc3)C(=O)C(=O)N2CCCN(C)C)c1` (stereo not given), the max dye-equivalent concentration is reported as “inactive”.
In the case of `CC(=NCc1ccc2c(c1)OCO2)C1=C(O)c2ccccc2C1=O`, the max dye-equivalent concentration is reported as “inactive”.
In the case of `CCOP1(=O)C=C(C(C)(C)C)OC1c1ccc(F)cc1` (stereo not given), the max dye-equivalent concentration is reported as “inactive”.
With `CCN(CC)S(=O)(=O)c1cccc(C(=O)NCC(=O)OCC(=O)NCc2ccccc2)c1` the max dye-equivalent concentration was “inactive”.
For `Cc1ccc(S(=O)(=O)C(C#N)c2nc3ccccc3nc2N2CCCC2)cc1C` (stereo not given), the max dye-equivalent concentration was 190 nM (active).
For `COc1ccc(N2C(=O)CCC(C(=O)Nc3ccccn3)C2c2ccc(OC)c(OC)c2)cc1` (stereo not given), the max dye-equivalent concentration was “inactive”.
For `CCC(=O)Nc1sc(C(=O)N2CCCCC2)c(C)c1C#N`, the max dye-equivalent concentration was “inactive”.
In the case of `COc1ccccc1CNc1ncncc1-c1cccc(NS(C)(=O)=O)c1`, the max dye-equivalent concentration is reported as “inactive”.
With `NCCNCC1CCNCC1` the max dye-equivalent concentration was “inactive”.
In the case of `COc1cc(-c2nn3c(-c4cccc(C)c4)nnc3s2)cc(OC)c1OC`, the max dye-equivalent concentration is reported as 2600 nM (active).
For `COc1ccc2c(c1)C(C)=CC(C)(C)N2C(=O)CNCc1ccc2c(c1)OCO2`, the max dye-equivalent concentration was “inactive”.
With `COC(=O)c1ccc(CSc2ccccc2C)o1` the max dye-equivalent concentration was “inactive”.
In the case of `CCOc1ccc2[nH]c(=O)c(CN(Cc3nnnn3Cc3ccccc3)CC3CCCO3)cc2c1` (stereo not given), the max dye-equivalent concentration is reported as 150 nM (active).
In the case of `C=CCn1c(COc2ccccc2F)nnc1SCC(=O)N1CC(=O)Nc2ccccc21`, the max dye-equivalent concentration is reported as “inactive”.
In the case of `CC12CCC(C(=O)N3CCN(c4ncccn4)CC3)(c3nc4ccccc4nc31)C2(C)C` (stereo not given), the max dye-equivalent concentration is reported as “inactive”.
In the case of `CCCn1c(SCC(=O)Nc2cccc(C(=O)OCC)c2)nnc1-c1ccoc1C`, the max dye-equivalent concentration is reported as “inactive”.
For `COC(=O)[C@H](C)NC(=O)Nc1ccc(OC(F)(F)F)cc1`, the max dye-equivalent concentration was “inactive”.
For `CCc1nnc(NC(=O)c2c(O)c3c([nH]c2=O)CCCC3)s1`, the max dye-equivalent concentration was “inactive”.
